Unmarked numbers belong to inactive results. Where a call stands in place of a potency, no number is given. The source made the active and inactive calls. The call rests on the fitted dose curve.
Potency means the concentration at half of the fitted maximal effect.

Chain of Acetylcholinesterase (Homo sapiens) (P22303 whole entry, looked up): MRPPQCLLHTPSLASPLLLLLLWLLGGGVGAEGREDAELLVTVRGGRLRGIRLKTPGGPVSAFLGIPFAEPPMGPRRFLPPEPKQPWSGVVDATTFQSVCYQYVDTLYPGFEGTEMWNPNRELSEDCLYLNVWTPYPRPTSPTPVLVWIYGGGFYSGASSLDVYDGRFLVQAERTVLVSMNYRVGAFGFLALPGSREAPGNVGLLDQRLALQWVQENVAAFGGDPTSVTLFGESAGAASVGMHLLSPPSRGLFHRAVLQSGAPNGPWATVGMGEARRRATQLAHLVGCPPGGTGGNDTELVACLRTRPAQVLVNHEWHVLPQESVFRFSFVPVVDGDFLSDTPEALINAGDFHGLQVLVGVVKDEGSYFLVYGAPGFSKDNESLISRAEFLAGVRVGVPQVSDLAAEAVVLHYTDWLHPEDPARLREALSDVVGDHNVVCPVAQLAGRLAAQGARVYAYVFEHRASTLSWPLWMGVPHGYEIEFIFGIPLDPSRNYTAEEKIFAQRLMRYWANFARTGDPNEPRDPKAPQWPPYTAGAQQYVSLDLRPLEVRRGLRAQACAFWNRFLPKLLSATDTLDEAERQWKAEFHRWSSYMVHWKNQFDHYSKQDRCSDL

The target in the assay is Acetylcholinesterase (Homo sapiens) (UniProt P22303). Nature of the assay: Acetylcholinesterase (AChE) small molecule antagonists: enzyme-based qHTS assay (AID 1347397). Further: nearly all actives have a fitted effect of over 55% in size. The note with it: Potency: AChE enzyme activity inhibition; outcome: AChE enzyme activity inhibition; series mostly up to 115 µM. The source says:
National Center for Advancing Translational Sciences [NCATS]
Division of Preclinical Innovation [DPI]
U.S. Environmental Protection Agency [EPA]
National Institutes of Environmental Health Sciences [NIEHS]
National Toxicology Program [NTP]
U.S. Food and Drug Administration [FDA]
Acetylcholinesterase (AChE) is the primary cholinesterase in the body that hydrolyzes a key neurotransmitter, acetylcholine. Inhibition of AChE activity can lead to neurotoxicity. The known inhibitors include organophosphorous pesticides (OP), chemical warfare agents, drugs, and various phytochemicals.
An enzyme-based assay with the recombinant human AChE and Amplite Colormetric acetylcholinesterase assay kit (AAT Bioquest, Sunnyvale, CA) was used to evaluate the chemicals in the Tox21 10K library that inhibit AChE activity. The assay uses 5, 5-dithiobis-(2-nitrobenzoic acid) (DTNB) to quantify the thiocholine produced from the hydrolysis of acetylthiocholine by AChE.
Tox21 Assay Protocol Summary:
For the enzyme-based AChE assay, recombinant human AChE (50 mU/mL) in 4 uL/well was dispensed into black, clear-bottom 1536-well plates using a Multidrop Combi dispenser (Thermo Scientific, MA). Then, 23 nL of compound or DMSO (vehicle control) was transferred into the assay plates by a Pintool Station (Wako Automation, CA). The plates were incubated for 30 min at room temperature, followed by the addition of 4 uL of colorimetric detection cocktail solution (DTNB, acetylthiocholine) into each well using a Flying Reagent Dispenser (Beckman Coulter, CA) and then 10 min incubation at room temperature.
On the technique in general: qHTS replaces the single test concentration by a dilution series.
On to `CO[C@@H]1[C@@H](O[C@@H]2O[C@H](C)[C@@H](O[C@H]3C[C@@](C)(O)[C@@H](O)[C@H](C)O3)[C@H](N(C)C)[C@H]2O)[C@@H](CC=O)C[C@@H](C)[C@@H](O[C@@H]2CC[C@H](N(C)C)[C@@H](C)O2)/C=C/C=C/C[C@@H](C)OC(=O)C[C@H]1OC(C)=O`, for which the Potency result is “inactive”.
For `NS(=O)(=O)c1cc2c(cc1Cl)NC(C(Cl)Cl)NS2(=O)=O` (stereo not given), the Potency entry is “inactive”.
Same read-out and setting: for `CCOC(=O)c1nc(C(Cl)(Cl)Cl)n(-c2ccc(Cl)cc2Cl)n1` the value was “inactive”; for `Nc1ccc(Cl)c([N+](=O)[O-])c1`, “inactive”.
Still for that read-out and setting: for `CC1CCC(=O)C1=O` (stereo not given) the value was “inactive”; for `C1CCC2(CCCCO2)OC1`, “inactive”.
With `Oc1ccc(Cl)cc1C1CCCC1`, the Potency result was “inactive”.
As to `CC(=O)Nc1cccc(N)c1`, the Potency entry is “inactive”.
The same measure, in the same setting: the value for `CN[C@H]1CC[C@@H](c2ccc(Cl)c(Cl)c2)c2ccc(S(N)(=O)=O)cc21` was “inactive”; that for `CCCCCCCCCCCCCCC1CO1` (stereo not given) was “inactive”; that for `COC(C(=O)O)c1ccccc1` (stereo not given) was “inactive”.
On the same count and under the same terms, for `C=C(C)C(=O)OCCCC` the value was “inactive”; for `CC(C)OC(=O)C(C)N(C(=O)c1ccccc1)c1ccc(F)c(Cl)c1` (stereo not given), “inactive”.
Regarding `CCOC(=O)COc1cc(-n2ncc(C(F)(F)F)c(C)c2=O)c(F)cc1Cl`, the Potency result is “inactive”.
The same measure, in the same setting: for `C[C@H](CN1CCCC1)C(=O)c1ccc(C(F)(F)F)cc1` the value was “inactive”.
Same read-out and setting: for `CCCOC(=O)c1c(Cl)c(Cl)c(Cl)c(Cl)c1C(=O)OCCC` the value was “inactive”; for `CCCCOc1ccc(CC(=O)NO)cc1`, “inactive”; for `CC(=O)CCc1ccc(O)cc1`, “inactive”.
On the same count and under the same terms, the value for `COC(=O)CS` was “inactive”; that for `c1ccc(CN(Cc2ccccc2)Cc2ccccc2)cc1` was “inactive”.
In the case of `CC(=O)S[C@H](C(=O)N[C@H]1Cc2ccccc2[C@H]2CCC[C@@H](C(=O)O)N2C1=O)C(C)C`, the Potency result is “inactive”.
On the same count and under the same terms, for `O=C(N/N=C/c1ccccc1O)c1ccncc1` the value was “inactive”.
Turning to `CN1CCCC(n2nc(Cc3ccc(Cl)cc3)c3ccccc3c2=O)CC1` (stereo not given), the Potency is 27.5 µM (active).
Take `COc1c2occc2c(OC)c2c(=O)cc(C)oc12`: the Potency result was “inactive”.
In the case of `CC(=O)N[C@@H](CC(C)C)C(=O)O`, the Potency result was “inactive”.
On the same count and under the same terms, the value for `CC(=O)[C@H]1[C@H](C#N)C[C@H]2[C@@H]3CC=C4C[C@@H](O)CC[C@]4(C)[C@H]3CC[C@@]21C` was “inactive”; that for `CCCCC(CC)CNC(=O)CC(C)OC(=O)CCC(=O)O` (stereo not given) was “inactive”.
With `BrC/C=C/CBr`, the activity change, negative = inhibition was 2.59% [at 23.6 µM].
`CCCCOC(=O)C(C)O` (stereo not given): the Potency result is “inactive”.
On the same count and under the same terms, for `c1ccc2sc(SN(C3CCCCC3)C3CCCCC3)nc2c1` the value was “inactive”; for `CCCCOCC`, “inactive”.
Take `OCCCC1CCCCC1`: the Potency result is “inactive”.
On the same count and under the same terms, for `O=C(O)CCN(C1(C(=O)NO)CCCC1)S(=O)(=O)c1ccc(Oc2ccc(F)cc2)cc1` the value was “inactive”; for `CC(C)(C)c1ccc(N)cc1`, “inactive”; for `O=C(O)Cc1ccc(OCCNC[C@H](O)c2ccccc2)cc1`, “inactive”.
Same read-out and setting: the value for `CCCCCO` was “inactive”; that for `COc1cnc(NS(=O)(=O)c2ccc(N)cc2)nc1` was “inactive”; that for `COc1ccc2cc(CCC(C)=O)ccc2c1` was “inactive”.
Still for that read-out and setting: for `CCCCCCOC(=O)c1ccccc1O` the value was “inactive”; for `N=C(N)S(=O)O`, “inactive”.

(Values after PubChem BioAssay (Tox21).)
